T cruzi growth-1 – inhibitors of T. cruzi proliferation; T. cruzi beta-gal in NIH3T3, GalScreen luminescence, 90 h; inhibition, % at 8.34 µM; 5.9% of 77,000 active; AID 624255;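 active = mean inhibition above about 93%, with at least 55% of replicates each passing it, limit read from the data, passing the limit was not always enough; inconclusive = only one of those two conditions holds; inactive = neither condition holds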
Pf Dd2 inh – P. falciparum Dd2 growth inhibition | SYBR Green, 72 h; stronger effect = lower value | activity change, % at 10 µM | 2.3% of 94,000 active; in the data active = activity change below about -80%; inconclusive = no clear call, values can overlap the other calls
C diff growth – blocks growth of Clostridium difficile; AID 1259249; 0.25% of 86,000 active; growth activity, negative = inhibition, % at 16 µg/mL (by protocol); Clostridium difficile clinical isolate growth, OD600, 24 h; stronger effect = lower value;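 active = mean growth activity at or below -80% and every replicate also at or below -80%; inconclusive = mean at or below -80% but some replicate above -80%; inactive = mean growth activity above -80%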;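 note: 0% = DMSO wells and -100% = levofloxacin 16 µg/mL wells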
T cruzi growth-2 – inhibitors of T. cruzi proliferation. shares compounds with T cruzi growth-1. T. cruzi beta-gal in NIH3T3, GalScreen luminescence, 90 h. inhibition, % at 8.35 µM. 72% of 5,600 active. AID 651739;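 active = mean replicate inhibition above about 95% and at least 55% of replicates individually reaching it, limit read from the data; inconclusive = only one of the two criteria is met; inactive = neither criterion is met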
T cruzi growth-3 – Trypanosoma cruzi proliferation inhibition; inhibition, % at 2.09 µM; AID 651740; 21% of 5,600 active; shares compounds with T cruzi growth-1; T. cruzi beta-gal in NIH3T3, GalScreen luminescence, 90 h;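 active = mean inhibition above about 95%, with at least 55% of replicates also reaching it, limit read from the data; inconclusive = meets just one of the two conditions; inactive = meets neither condition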;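 note: plate controls were neutral control median for no effect and positive control median for full effect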
NIH3T3 tox – cytotoxicity in mouse NIH/3T3 fibroblasts; NIH/3T3 viability, CellTiter-Glo ATP luminescence, 90 h; 14% of 5,600 active; shares compounds with T cruzi growth-1; cytotoxicity (signal decrease), % at 8.35 µM; AID 651742;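 active = mean signal decrease across replicates above about 35% based on untreated-well scatter, with enough replicates individually passing, limit read from the data; inconclusive = no rule stated though some were filed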;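 note: 0% = median of neutral control wells and 100% = median of positive control wells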
NIH3T3 tox 2 – NIH/3T3 (mouse) viability loss; shares compounds with T cruzi growth-1; NIH/3T3 viability, CellTiter-Glo ATP luminescence, 90 h; inhibition, % at 24.9 µM; 56% of 5,600 active; AID 651744;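 active = mean loss of cell viability signal at or above a set limit, and enough replicates individually reaching it; inconclusive = meets only the mean limit or only the replicate share; inactive = meets neither condition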;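 note: 0% = median of neutral control wells and 100% = median of positive control wells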
Starred values were filed as active, the others as inactive; ? = inconclusive; · = no result shown. An excerpt weighted towards active compounds, which were near 6.8% of everything screened.

SMILES	T cruzi growth-1	Pf Dd2 inh	C diff growth	T cruzi growth-2	T cruzi growth-3	NIH3T3 tox	NIH3T3 tox 2
C[C@@H]1CN([C@H](C)CO)C(=O)c2cc(NC(=O)Nc3ccc(C(F)(F)F)cc3)ccc2O[C@@H](C)CCCCO[C@H]1CN(C)C	72	-80	33	·	·	·	·
C[C@@H]1CN([C@@H](C)CO)C(=O)c2cccc(NC(=O)Nc3ccc(C(F)(F)F)cc3)c2O[C@H]1CN(C)Cc1ccc(Cl)c(Cl)c1	130*	-13	9	102*	116*	39*	89*
N#Cc1ccc(-c2ccc3c(c2)[C@@H]2[C@@H](CCN2S(=O)(=O)c2ccccc2F)[C@@H](CO)N3)cc1	32	12	-2	·	·	·	·
C[C@H](CO)N1C[C@H](C)[C@H](CN(C)Cc2ccncc2)Oc2ncc(C#CCN(C)C)cc2C1=O	-20	59	1	·	·	·	·
Cc1ccc(S(=O)(=O)N(C)C[C@H]2Oc3c(NC(=O)Nc4ccc5c(c4)OCO5)cccc3C(=O)N([C@@H](C)CO)C[C@@H]2C)cc1	61	-28	1	·	·	·	·
O=C(C[C@@H]1CC[C@@H]2[C@H](COC[C@@H](O)CN2Cc2ccccc2)O1)NCc1ccccc1Cl	100*	-7	·	60	59	12	16
C[C@@H]1CN([C@@H](C)CO)S(=O)(=O)c2ccc(C3=CCCC3)cc2O[C@H]1CN(C)CC1CCCC1	107*	-64	2	97*	82	41*	105*
CCN(C[C@H]1N[C@@H](CO)[C@@H]1c1ccc(C2=CCCC2)cc1)C(=O)c1ccncc1	105*	-34	-4	98*	0	-12	55*
O=C(C[C@@H]1C[C@H]2c3cc(NC(=O)c4cccnc4)ccc3O[C@H]2[C@H](CO)O1)NCc1ccncc1	-14	-6	0	·	·	·	·
C[C@@H]1CN([C@@H](C)CO)S(=O)(=O)c2ccc(C#CC3CCCC3)cc2O[C@H]1CN(C)C(=O)Cc1ccccc1	·	?	-5	·	·	·	·
C[C@H](CO)N1C[C@H](C)[C@H](CN(C)C(=O)Nc2cc(F)ccc2F)Oc2ncc(C#CCN(C)C)cc2C1=O	-47	2	-1	·	·	·	·
C[C@H]1CN([C@@H](C)CO)C(=O)c2cc(NC(=O)Nc3ccc(C(F)(F)F)cc3)ccc2O[C@H]1CN(C)S(=O)(=O)c1cccs1	123*	9	3	103*	57	5	85*
COc1ccc2c3c([nH]c2c1)[C@H](CO)NCC31CN(S(=O)(=O)c2ccccc2)C1	·	26	·	·	·	·	·
O=C(C[C@@H]1CC[C@H]2[C@@H](COC[C@@H](O)CN2C(=O)c2ccccc2F)O1)NCc1ccc(Cl)cc1	1	8	·	·	·	·	·
CNC(=O)C[C@@H]1CC[C@H]2[C@H](COc3ccc(NC(=O)C(C)C)cc3C(=O)N2C)O1	-10	19	-1	·	·	·	·
COc1cccc(C#Cc2ccc([C@H]3[C@H](C#N)N(C(=O)C4CC4)[C@H]3CO)cc2)c1	104*	-39	-3	106*	76	6	42*
CN1C(=O)c2cc(NC(=O)c3ccccc3)ccc2OC[C@@H]2O[C@H](CC(=O)NC3CCCC3)CC[C@@H]21	16	-7	3	·	·	·	·
C[C@@H]1CN([C@H](C)CO)S(=O)(=O)c2ccc(C#Cc3ccccc3F)cc2O[C@H]1CN(C)C(=O)Cc1ccccc1	122*	-70	-7	103*	94	29	104*
Cc1ccc(S(=O)(=O)N(C)C[C@@H]2OCCCC[C@H](C)Oc3ccc(N(C)C)cc3C(=O)N([C@@H](C)CO)C[C@H]2C)cc1	?	-79	0	77	30	-13	-20
COc1ccc(S(=O)(=O)N(C)C[C@@H]2Oc3cc(C#CC4CCCC4)ccc3S(=O)(=O)N([C@@H](C)CO)C[C@H]2C)cc1	49	-73	6	·	·	·	·
COc1cccc(S(=O)(=O)Nc2ccc3c(c2)[C@@H]2C[C@@H](CC(=O)NCc4ccc(Cl)cc4)O[C@@H](CO)[C@@H]2O3)c1	78	-40	-1	·	·	·	·
OC[C@H]1[C@H](c2ccc(C#Cc3ccccc3)cc2)[C@H]2CN(Cc3cncnc3)CCCCN21	104*	-11	9	107*	71	32	103*
C[C@H](CO)N1C[C@H](C)[C@H](CN(C)C(=O)Nc2ccc(C(F)(F)F)cc2)Oc2c(NC(=O)c3ccc(-c4nccs4)cc3)cccc2C1=O	116*	-44	·	102*	72	31	84*
C[C@H]1CCCCO[C@@H](CN(C)S(=O)(=O)c2cccs2)[C@@H](C)CN([C@@H](C)CO)C(=O)c2cc(NC(=O)Nc3ccc4c(c3)OCO4)ccc2O1	111*	-64	0	111*	48	14	10
CS(=O)(=O)N1[C@H](C#N)[C@H](c2ccccc2-c2ccccc2)[C@@H]1CO	·	-27	-17	·	·	·	·
SMILES	T cruzi growth-1	Pf Dd2 inh	C diff growth	T cruzi growth-2	T cruzi growth-3	NIH3T3 tox	NIH3T3 tox 2
C[C@H]1CN([C@@H](C)CO)C(=O)c2cc(C#CCc3ccccc3)cnc2O[C@H]1CN(C)C(=O)Cc1cccnc1	71	-9	1	·	·	·	·
CC(C)NC(=O)N(C)C[C@@H]1Oc2ccc(NS(=O)(=O)c3cccs3)cc2C(=O)N([C@@H](C)CO)C[C@H]1C	-39	25	-4	·	·	·	·
CCCC#Cc1ccc2c(c1)O[C@H](CN(C)C(=O)Nc1ccc(OC)cc1)[C@@H](C)CN([C@H](C)CO)S2(=O)=O	75	-35	2	·	·	·	·
O=C(C[C@H]1C[C@H]2c3cc(NS(=O)(=O)c4ccc(F)cc4)ccc3O[C@H]2[C@H](CO)O1)NCCc1ccccc1	·	-3	-7	·	·	·	·
C[C@H](CO)N1C[C@H](C)[C@@H](CN(C)Cc2ccccn2)Oc2cc(C#C[C@@H](C)O)ccc2S1(=O)=O	-8	-28	6	·	·	·	·
O=C(C[C@@H]1CC[C@H]2[C@@H](COC[C@@H](O)CN2C(=O)Nc2ccc(Cl)c(Cl)c2)O1)NCc1ccc(Cl)c(Cl)c1	86	-3	·	·	·	·	·
C[C@H]1CN([C@@H](C)CO)C(=O)Cc2cc(NC(=O)Nc3cccc4ccccc34)ccc2O[C@@H]1CN(C)Cc1ccc(-c2ccccc2)cc1	102*	-34	10	109*	107*	1	3
C[C@@H]1CN([C@@H](C)CO)C(=O)c2cc(C#CCN(C)C)cnc2O[C@H]1CN(C)S(C)(=O)=O	-20	23	1	·	·	·	·
Cc1noc(C)c1NC(=O)Nc1ccc2c(c1)C(=O)N([C@H](C)CO)C[C@H](C)[C@H](CN(C)Cc1ccccc1)OCCCC[C@H](C)O2	64	16	·	·	·	·	·
C[C@H](CO)N1C[C@H](C)[C@@H](CN(C)CC2CCCCC2)Oc2c(NC(=O)c3ccc(-c4nccs4)cc3)cccc2C1=O	60	-52	3	·	·	·	·
CCCNC(=O)[C@@H]1[C@@H](CO)[C@@H]2Cn3c(ccc(-c4ccccc4)c3=O)[C@@H]2N1C(=O)C1CCC1	102*	-1	1	16	19	-18	2
CC(=O)N[C@H]1CC[C@@H](CCNC(=O)Nc2ccc(C(F)(F)F)cc2)O[C@H]1CO	-62	21	-11	·	·	·	·

Screens as filed in PubChem BioAssay.
